Laboratory results published in PubChem BioAssay (EPA / NIEHS).
Results filed as inconclusive are left out. Activity calls are given as the source filed them. How the source made its calls: active means hit-call score of the fitted dose curve at least 0.9, where 1 is the maximum; inconclusive means response in the unintended direction; inactive means score below 0.9.

Molecular target: Peroxisome proliferator-activated receptor gamma (Homo sapiens) (UniProt P37231)
Assay: ATG_PPARg_TRANS: Attagene TRANS-FACTORIAL HepG2 Assay for human Peroxisome Proliferator-activated Receptor-gamma (PPARg) (AID 2283007)
Summary of the method: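 Gain-of-signal endpoint relative to DMSO, derived from reporter mRNA levels quantified by RT-PCR and capillary electrophoresis. Cells were HepG2 transiently expressing a chimeric NR-Gal4 construct with GAL4-UAS reporters, exposed to chemicals for 24 h.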

Sequence of Peroxisome proliferator-activated receptor gamma (Homo sapiens) (P37231 whole entry, looked up): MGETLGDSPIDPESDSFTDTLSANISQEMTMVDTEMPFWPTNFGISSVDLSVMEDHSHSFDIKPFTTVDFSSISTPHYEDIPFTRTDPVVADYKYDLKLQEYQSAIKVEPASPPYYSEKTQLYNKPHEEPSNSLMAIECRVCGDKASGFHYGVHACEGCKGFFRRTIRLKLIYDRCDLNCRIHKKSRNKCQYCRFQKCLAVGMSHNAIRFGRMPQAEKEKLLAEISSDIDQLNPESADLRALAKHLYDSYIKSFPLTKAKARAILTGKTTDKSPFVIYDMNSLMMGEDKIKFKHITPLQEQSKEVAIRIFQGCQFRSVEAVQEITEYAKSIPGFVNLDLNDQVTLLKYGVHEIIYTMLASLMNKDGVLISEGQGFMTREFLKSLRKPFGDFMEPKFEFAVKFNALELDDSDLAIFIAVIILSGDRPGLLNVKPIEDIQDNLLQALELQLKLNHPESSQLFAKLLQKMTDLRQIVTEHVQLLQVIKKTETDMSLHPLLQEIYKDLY

SMILES	outcome	AC50
Cc1ccc2ncccc2c1	inactive	
C=CCc1ccc(O)c(OC)c1		40.5 µM (active)
O=c1c(O)c(-c2ccc(O)c(O)c2)oc2cc(O)cc(O)c12	inactive	
C[C@]12C=CC(=O)C=C1CC[C@@H]1[C@@H]2C(=O)C[C@@]2(C)[C@H]1CC[C@]2(O)C(=O)CO	inactive	
Cc1c(C(=O)O)c(O)cc2c1C(=O)c1c(O)c([C@@H]3O[C@H](CO)[C@@H](O)[C@H](O)[C@H]3O)c(O)c(O)c1C2=O	inactive	
CCOC(=O)C(C)(C)Oc1ccc(Cl)cc1	inactive	
NS(=O)(=O)c1cc2c(cc1Cl)NCNS2(=O)=O	inactive	
CCCCOC(=O)CCCCCCCCC(=O)OCCCC	inactive	
COc1cc(-c2nc(NC(=O)c3cc4cc(C)cc(C)c4n3CC(=O)O)sc2CCC2CCCCC2)c(OC)cc1Cl	inactive	
Cc1nc(-c2ccc3c(c2)CCN(CCC2CCC(NC(=O)/C=C/c4ccc(F)cc4)CC2)CC3)no1 (configuration not stated)	inactive	
Cc1cccc([N+](=O)[O-])c1C	inactive	
C=CCOC(=O)c1ccccc1C(=O)OCC=C	inactive	
CCCCCCCCCCCCCO	inactive	
O=[N+]([O-])C(CO)(CO)CO	inactive	
CCCCCCCCCCCCCCCCCC(=O)O	inactive	

Molecular target: Nuclear receptor subfamily 1 group I member 2 (Homo sapiens) (UniProt O75469)
Sequence (O75469 whole entry, looked up): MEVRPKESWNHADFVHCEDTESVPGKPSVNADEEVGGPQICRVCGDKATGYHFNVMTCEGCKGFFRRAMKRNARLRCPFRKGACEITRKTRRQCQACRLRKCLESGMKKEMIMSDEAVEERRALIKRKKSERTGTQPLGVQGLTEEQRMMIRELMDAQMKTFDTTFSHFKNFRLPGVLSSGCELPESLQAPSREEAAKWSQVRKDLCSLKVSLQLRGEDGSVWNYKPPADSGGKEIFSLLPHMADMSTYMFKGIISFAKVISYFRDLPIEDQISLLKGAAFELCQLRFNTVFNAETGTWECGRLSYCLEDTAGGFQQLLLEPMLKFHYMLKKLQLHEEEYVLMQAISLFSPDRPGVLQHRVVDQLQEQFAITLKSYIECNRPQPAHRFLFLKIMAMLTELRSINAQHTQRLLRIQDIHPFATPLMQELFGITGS
Assay: ATG_PXR_TRANS: Attagene TRANS-FACTORIAL HepG2 Assay for human Pregnane X Receptor (PXR) (AID 2283008)
Summary of the method: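 HepG2 cells transiently transfected with GAL4-UAS reporter units and PXR-Gal4 chimera, exposed 24 h. Reporter mRNA quantified by RT-PCR, fluorescent labelling, HpaI digestion and capillary electrophoresis; gain of signal vs DMSO.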

SMILES	AC50	outcome
O=C(O)Cc1ccccc1Nc1c(Cl)cccc1Cl	4.47 µM (active)	
C=CCc1ccc(O)c(OC)c1	38.5 µM (active)	
COC(=O)c1ccc(O)cc1		inactive
CCCCc1ccc2c(n1)[C@@H](c1ccc(OC)cc1C[C@H](C)C(=O)O)[C@H](C(=O)O)[C@H]2c1ccc2c(c1)OCO2		inactive
C[C@]12C=CC(=O)C=C1CC[C@@H]1[C@@H]2C(=O)C[C@@]2(C)[C@H]1CC[C@]2(O)C(=O)CO		inactive
Cc1cccc(Nc2cc(Cl)nc(SCC(=O)O)n2)c1C	21 µM (active)	
NS(=O)(=O)c1cc2c(cc1Cl)NCNS2(=O)=O		inactive
Cc1nc(C)nc(N2C[C@@H](C)N(c3ccnc([C@@H](C)O)n3)[C@@H](C)C2)n1	82.4 µM (active)	
CCCCOC(=O)CCCCCCCCC(=O)OCCCC		inactive
COc1cc(-c2nc(NC(=O)c3cc4cc(C)cc(C)c4n3CC(=O)O)sc2CCC2CCCCC2)c(OC)cc1Cl		inactive
OC[C@@H](O)[C@@H](O)[C@H](O)[C@H](O)CO		inactive
NCC1(Cc2noc(=O)[nH]2)CCCCC1		inactive
Cc1cccc([N+](=O)[O-])c1C	5.4 µM (active)	
C=CCOC(=O)c1ccccc1C(=O)OCC=C		inactive
Cc1cccc(C)c1O		inactive
CC(CO)OC(C)CO (configuration not stated) (tested in a mixture with another compound)		inactive
CCCCCCCCCCCCCO		inactive

Molecular target: human Retinoic Acid Receptor gamma (RARg), RARG (gene 5916) (UniProt P13631)
Sequence (P13631 whole entry, looked up): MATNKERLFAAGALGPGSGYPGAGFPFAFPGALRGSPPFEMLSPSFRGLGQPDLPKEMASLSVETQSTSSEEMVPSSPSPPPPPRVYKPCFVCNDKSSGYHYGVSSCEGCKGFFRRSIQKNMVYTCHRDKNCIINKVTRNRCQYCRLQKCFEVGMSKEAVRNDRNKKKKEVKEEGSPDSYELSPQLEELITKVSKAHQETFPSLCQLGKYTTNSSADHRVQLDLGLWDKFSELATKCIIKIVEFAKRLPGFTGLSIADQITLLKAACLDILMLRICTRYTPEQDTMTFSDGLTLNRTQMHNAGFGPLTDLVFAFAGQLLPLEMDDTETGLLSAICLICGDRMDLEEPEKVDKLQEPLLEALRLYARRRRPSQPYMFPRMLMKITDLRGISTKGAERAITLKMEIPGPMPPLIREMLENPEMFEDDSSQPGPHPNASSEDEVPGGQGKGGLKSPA
Assay: ATG_RARg_TRANS: Attagene TRANS-FACTORIAL HepG2 Assay for human Retinoic Acid Receptor gamma (RARg) (AID 2283009)
Summary of the method: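 HepG2 cells transiently transfected with multiplexed reporter units expressing chimeric RARg-GAL4 and GAL4-UAS-driven reporters; 24 h compound exposure. Reporter mRNA quantified by RT-PCR with fluorescent labelling and capillary electrophoresis; gain-of-signal fitted relative to DMSO baseline.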

SMILES	outcome
CCCCCCCCCCC	inactive
O=c1c(O)c(-c2ccc(O)c(O)c2)oc2cc(O)cc(O)c12	inactive
c1cc(-c2ccncc2)ccn1	inactive
Cc1c(C(=O)O)c(O)cc2c1C(=O)c1c(O)c([C@@H]3O[C@H](CO)[C@@H](O)[C@H](O)[C@H]3O)c(O)c(O)c1C2=O	inactive
Cc1nc(C)nc(N2C[C@@H](C)N(c3ccnc([C@@H](C)O)n3)[C@@H](C)C2)n1	inactive
CCCCOC(=O)CCCCCCCCC(=O)OCCCC	inactive
OC[C@@H](O)[C@@H](O)[C@H](O)[C@H](O)CO	inactive
CCOC(=O)CCC(=O)OCC	inactive
Cc1cccc([N+](=O)[O-])c1C	inactive
C=CCOC(=O)c1ccccc1C(=O)OCC=C	inactive
Cc1cccc(C)c1O	inactive
CCCCCCCCCCCCCCCCCC(=O)O	inactive

Molecular target: human RAR-related Orphan Receptor beta (RORb), RORB (gene 6096) (UniProt Q92753)
Sequence (Q92753 whole entry, looked up): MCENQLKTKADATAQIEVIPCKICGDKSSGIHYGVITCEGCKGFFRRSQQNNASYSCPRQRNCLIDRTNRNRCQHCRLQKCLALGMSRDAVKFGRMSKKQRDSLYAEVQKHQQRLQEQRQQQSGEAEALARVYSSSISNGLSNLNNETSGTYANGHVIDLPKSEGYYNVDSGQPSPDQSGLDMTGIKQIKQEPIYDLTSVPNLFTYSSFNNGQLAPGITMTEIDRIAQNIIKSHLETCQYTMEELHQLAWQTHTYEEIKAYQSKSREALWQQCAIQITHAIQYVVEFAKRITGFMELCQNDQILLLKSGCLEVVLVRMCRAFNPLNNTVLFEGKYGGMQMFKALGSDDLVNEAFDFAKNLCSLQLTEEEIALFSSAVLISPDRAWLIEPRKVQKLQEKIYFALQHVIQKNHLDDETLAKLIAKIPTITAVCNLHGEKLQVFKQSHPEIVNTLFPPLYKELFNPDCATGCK
Assay: ATG_RORb_TRANS: Attagene TRANS-FACTORIAL HepG2 Assay for human RAR-related Orphan Receptor beta (RORb) (AID 2283010)
Summary of the method: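 HepG2 cells were transiently transfected with multiplexed GAL4-UAS reporter units expressing chimeric nuclear receptor–GAL4 proteins, then dosed for 24 h. Reporter mRNA was quantified by RT-PCR with fluorescent labelling and capillary electrophoresis; gain of signal was fitted relative to DMSO.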

SMILES	outcome
O=C(O)Cc1ccccc1Nc1c(Cl)cccc1Cl	inactive
COCCOCCOC	inactive
C=CCc1ccc(O)c(OC)c1	inactive
CCCCc1ccc2c(n1)[C@@H](c1ccc(OC)cc1C[C@H](C)C(=O)O)[C@H](C(=O)O)[C@H]2c1ccc2c(c1)OCO2	inactive
O=c1c(O)c(-c2ccc(O)c(O)c2)oc2cc(O)cc(O)c12	inactive
Cc1c(C(=O)O)c(O)cc2c1C(=O)c1c(O)c([C@@H]3O[C@H](CO)[C@@H](O)[C@H](O)[C@H]3O)c(O)c(O)c1C2=O	inactive
CCCCOC(=O)CCCCCCCCC(=O)OCCCC	inactive
NCC1(Cc2noc(=O)[nH]2)CCCCC1	inactive
CCOC(=O)CCC(=O)OCC	inactive
C=CCOC(=O)c1ccccc1C(=O)OCC=C	inactive
O=C(O)CCCCC(=O)O	inactive

Molecular target: human RAR-related Orphan Receptor gamma (RORg), RORC (gene 6097) (UniProt P51449)
Sequence (P51449 whole entry, looked up): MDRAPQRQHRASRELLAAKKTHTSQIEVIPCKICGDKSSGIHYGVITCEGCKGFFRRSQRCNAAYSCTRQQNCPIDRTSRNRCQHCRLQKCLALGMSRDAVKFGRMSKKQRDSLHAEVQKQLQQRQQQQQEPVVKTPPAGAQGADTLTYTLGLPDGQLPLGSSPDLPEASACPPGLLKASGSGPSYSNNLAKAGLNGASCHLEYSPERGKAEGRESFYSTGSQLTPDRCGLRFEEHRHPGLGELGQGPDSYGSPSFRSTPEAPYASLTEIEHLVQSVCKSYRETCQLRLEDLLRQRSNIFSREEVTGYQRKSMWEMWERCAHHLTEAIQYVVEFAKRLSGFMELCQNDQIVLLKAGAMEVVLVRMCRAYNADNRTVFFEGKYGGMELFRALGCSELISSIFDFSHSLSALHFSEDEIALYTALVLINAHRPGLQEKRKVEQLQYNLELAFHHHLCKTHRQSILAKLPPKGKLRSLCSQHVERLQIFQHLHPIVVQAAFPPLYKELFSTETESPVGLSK
Assay: ATG_RORg_TRANS: Attagene TRANS-FACTORIAL HepG2 Assay for human RAR-related Orphan Receptor gamma (RORg) (AID 2283011)
Summary of the method: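 Transient MRTU transfection of HepG2 (TRANS format, exogenous NR-Gal4 chimera). 24 h dosing. Total RNA → oligo(dT) RT → PCR → 6-FAM labelling → HpaI cut → CE. Gain vs DMSO.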

SMILES	outcome
Cc1ccc2ncccc2c1	inactive
CCCCc1ccc2c(n1)[C@@H](c1ccc(OC)cc1C[C@H](C)C(=O)O)[C@H](C(=O)O)[C@H]2c1ccc2c(c1)OCO2	inactive
O=c1c(O)c(-c2ccc(O)c(O)c2)oc2cc(O)cc(O)c12	inactive
C[C@]12C=CC(=O)C=C1CC[C@@H]1[C@@H]2C(=O)C[C@@]2(C)[C@H]1CC[C@]2(O)C(=O)CO	inactive
CCOC(=O)C(C)(C)Oc1ccc(Cl)cc1	inactive
CC1(C)CC(N=C=O)CC(C)(CN=C=O)C1 (configuration not stated)	inactive
NS(=O)(=O)c1cc2c(cc1Cl)NCNS2(=O)=O	inactive
NCC1(Cc2noc(=O)[nH]2)CCCCC1	inactive
Cc1cccc(C)c1O	inactive
O=C(O)CCCCC(=O)O	inactive
O=[N+]([O-])C(CO)(CO)CO	inactive
CCCCCCCCCCCCCCCCCC(=O)O	inactive
